# Screening data: PubChem BioAssay, National Center for Advancing Translational Sciences (NCATS)
# Most compounds without a hit are left out; they make up all but 5.4% or so of the library.
# MARV entry inh: qHTS for inhibitors of binding or entry into cells for Marburg Virus; Marburg virus pseudotyped entry inhibition, cell reporter; Potency, µM (series often up to 37.8 µM), without a hit: at the top dose activity change, negative = inhibition, actives largely listed as inhibitors; 300,000 tested, 1.8% active; calls by dose curve; tested in HEK293 cells
# FMDV antiviral: High Throughput Screening for Foot and Mouth Disease Virus Antivirals; 410,000 tested, 1.2% active; Potency, µM (series often up to 57.9 µM), inactives show at the highest dose activity change, negative = inhibition, most hits filed as inhibitors; FMDV antiviral cell-based qHTS; AID 1159524, 2015; calls by dose curve; tested in HEK293T cells; note: read-out not given here; nearly all actives have a fitted effect of over 45% in size
# Lassa entry inh: qHTS for Inhibitors of binding or entry into cells for Lassa Virus; Lassa virus pseudotype entry inhibition, cell reporter; Potency, µM (titrated, usually from 37.9 µM), for the others: top-dose activity change, negative = inhibition, actives largely listed as inhibitors; 300,000 tested, 1.2% active; AID 540256, 2011; calls by dose curve; tested in HEK293 cells; note: nearly all actives have a fitted effect of over 50% in size
# Vaccinia mCherry: qHTS for Stage-Specific Inhibitors of Vaccinia Orthopoxvirus: mCherry Reporter Primary qHTS; Vaccinia virus mCherry reporter infection, fluorescence; 310,000 tested, 0.63% active; AID 720579, 2013; Potency, µM (series often up to 36.5 µM), inactives show at the highest dose activity change, negative = inhibition, usual class: inhibitors; calls by dose curve; tested in A549 cells; note: nearly all actives have a fitted effect of over 35% in size
# Sm TGR inh: qHTS Assay for the Inhibitors of Schistosoma Mansoni Peroxiredoxins | Schistosoma mansoni thioredoxin glutathione reductase (TGR), Q962Y6 | purified TGR, DTNB reduction, TNB absorbance 405 nm | Potency, µM (doses to about 114 µM), for the others: top-dose activity change, negative = inhibition, hits mostly inhibitors | 360,000 tested, 3% active | AID 485364, 2010; active = well fitted inhibition curve with a large enough effect; inconclusive = small, poorly fitted or top-dose-only effect; inactive = no such curve, though single readings can be large or run the other way; note: nearly all actives have a fitted effect of over 60% in size
#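 First, TGR (20 nM dispensed) and NADPH were mixed with compound. Second, a 15 min room-temperature incubation followed. Third, further NADPH and then DTNB were added to start the reaction. Finally, TNB absorbance was monitored kinetically.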
# VACV Venus inh: qHTS for Stage-Specific Inhibitors of Vaccinia Orthopoxvirus: Venus Reporter Primary qHTS; Potency, µM (doses to about 36.5 µM), for inactives: at the highest dose activity change, negative = inhibition, actives largely listed as inhibitors; Vaccinia virus Venus reporter expression, fluorescence; 330,000 tested, 0.46% active; AID 720580, 2013; calls by dose curve; tested in A549 cells; note: nearly all actives have a fitted effect of over 30% in size
# * hit, by the source's call; i = inactive; ? = inconclusive; . = no result given; [ ] = remark or other dose. % is set by controls: 0 for no effect and ±100 for the full control effect; potency is the fitted concentration of half-maximal effect.
SMILES,MARV entry inh,FMDV antiviral,Lassa entry inh,Vaccinia mCherry,Sm TGR inh,VACV Venus inh
O=C(CN1CCN(c2ccc(F)cc2)CC1)c1cccs1,0.4%,-6.7%,0.8%,.,14.1µM*,.
CN1CCC(n2cnc(-c3ccc(F)cc3)c2-c2ccnc(Nc3ccccc3)n2)CC1,.,.,15.8µM*,.,.,.
CCN1CCC(CNCc2cn(-c3ccc(OC)cc3)nc2-c2ccccc2Cl)C1 (stereo not drawn),3.98µM*,35.4%,?,?,-15.3%,-19.9%
Clc1ccc(-c2nnc(CSc3nnc(-c4cccs4)o3)o2)cc1,5.8%[46.1 µM],28.5%,15.9%,.,4.9%,-13.3%
CC(C)(C)c1cc[n+](C2=C([O-])c3ccccc3C(=O)/C2=N\S(=O)(=O)c2cccs2)cc1,10µM*,8.91µM*,?,?,-27.6%,?
Cn1c(SCc2cc(=O)n3cc(Br)ccc3n2)nnc1C1COc2ccccc2O1 (stereo not drawn),-0.5%,-18.4%,17.3%,.,3.1%[11.4 µM],.
CC(C)(C)OC(=O)NCCCCCNC(=O)c1nc[nH]c1C(=O)NCc1ccc(CNC(=O)OC(C)(C)C)cc1,.,15.8µM*,.,?,.,?
CCOC(=O)[C@]12Cc3ccccc3[C@H]1N(Cc1ccccc1)C(=O)c1ccccc12,.,-1.0%,.,?,.,?
CC(=O)Nc1ccc(Oc2sc(C(=O)c3ccccc3)c(N)c2C#N)cc1,?,?,0.891µM*,.,-1.2%,?
CCOc1ccc(C(=O)Nc2nnc(SCc3cc(=O)n4ccccc4n3)s2)cc1,.,31.6%,2.5%[46.1 µM],-12.5%,-1.1%,-15.6%
Cn1c(=O)oc2cc(S(=O)(=O)N3CCCC(C(=O)N4CCN(c5ccc(F)cc5)CC4)C3)ccc21 (stereo not drawn),?,?,-9.2%[46.1 µM],-16.3%,-6.3%,-18.0%
Cc1cc(C)cc(NC(=O)CCN2C(=O)c3ccccc3Sc3ncccc32)c1,.,-5.0%,-1.8%[46.1 µM],1.2%,39.8µM*,-6.8%
Oc1ccc(/C=N/Nc2cc(N3CCCC3)nc(N3CCCC3)n2)cc1,?,.,-26.3%,-25.3%,4.9%,-19.8%
CCOc1ccc(N/C(SCc2cccc([N+](=O)[O-])c2)=C(/C#N)C(N)=O)cc1,-1.2%[46.1 µM],?,-18.9%,-19.7%,2.1%,-12.1%
NCC12CC3CC(C1)CC(CN)(C3)C2,18.3µM*,-15.7%,-11.8%,.,4.4%,.
CNCCc1cnc(CCC(c2ccccc2)c2ccccc2)[nH]1,5.8µM*,.,?,.,.,.
Cc1ccc(NC(=O)c2oc3ccccc3c2NC(=O)C23CC4CC(CC(C4)C2)C3)cc1,-13.4%[46.1 µM],5.8%,20.4%[46.1 µM],-14.3%,-1.8%,-15.5%
COC(=O)c1[nH]c(C)c(/C(O)=C2\C(=O)C(=O)N(CCN3CCOCC3)[C@H]2c2cccnc2)c1C,3.7%,.,.,.,.,.
Cc1ccc(C)c(NC(=O)CCC(=O)N/N=C/c2cc([N+](=O)[O-])ccc2O)c1,?,-20.4%,?,-6.3%,5.4%,-5.8%
O=C(O)CN1C(=O)/C(=C\c2ccccc2OCc2ccc(Cl)cc2Cl)SC1=S,-15.4%[46.1 µM],25.1µM*,9.4%[46.1 µM],-1.4%,-35.2%,-13.5%
c1ccc2sc(-c3ccc4c(c3)OCO4)nc2c1,?,-76.3%,9.2µM*,.,6.0%,.
Cc1ccc[n+](CC(=O)Nc2ccc([N+](=O)[O-])cc2)c1,.,0.0%,.,.,35.5µM*,.
CC(C)OCCCn1c(=O)c2ccccc2n2c(-c3cc(Cl)ccc3O)nnc12,7.7%[46.1 µM],-7.4%,5.7%[46.1 µM],-9.1%,8.7%,9.9%
COc1ccccc1NC(=O)c1ccc(NC(=O)CSc2nnnn2C)cc1,2.2%[46.1 µM],-19.5%,0.1%,-21.1%,5.62µM*,-10.7%
Cc1nnc(SCC(=O)Nc2nc(-c3ccc(F)cc3)cs2)[nH]c1=O,?,19.7%,-10.8%[46.1 µM],12.6µM*,.,?
CC(C)=Cc1cccc2[nH]c(O)c(N=Nc3ccc(S(N)(=O)=O)cc3)c12,.,.,3.97µM*,.,.,.
Oc1ccc(/C=N/N(c2ccccc2)c2ccccc2)cc1O,4.0%[46.1 µM],-12.6%,-5.8%[46.1 µM],?,4.5%,-8.4%
